Compound activity as filed in PubChem BioAssay.
KDM5B inhibitor: Primary screen for KDM5B Histone Demethylases FDH-coupled qHTS; 2.6% of 220,000 active; Potency, µM (series often up to 57.7 µM), hits mostly inhibitors; KDM5B demethylase, FDH-coupled NADH fluorescence (FDH is formaldehyde dehydrogenase); Lysine-specific demethylase 5B (Homo sapiens), Q9UGL1; active = well fitted inhibition curve with a large enough effect; inconclusive = small, poorly fitted or top-dose-only effect; inactive = no such curve, though single readings can be large or run the other way; note: potency is the fitted concentration of half-maximal effect; 0% is about no effect; nearly all actives have a fitted effect of over 70% in size
Target sequence (Q9UGL1 whole entry, looked up): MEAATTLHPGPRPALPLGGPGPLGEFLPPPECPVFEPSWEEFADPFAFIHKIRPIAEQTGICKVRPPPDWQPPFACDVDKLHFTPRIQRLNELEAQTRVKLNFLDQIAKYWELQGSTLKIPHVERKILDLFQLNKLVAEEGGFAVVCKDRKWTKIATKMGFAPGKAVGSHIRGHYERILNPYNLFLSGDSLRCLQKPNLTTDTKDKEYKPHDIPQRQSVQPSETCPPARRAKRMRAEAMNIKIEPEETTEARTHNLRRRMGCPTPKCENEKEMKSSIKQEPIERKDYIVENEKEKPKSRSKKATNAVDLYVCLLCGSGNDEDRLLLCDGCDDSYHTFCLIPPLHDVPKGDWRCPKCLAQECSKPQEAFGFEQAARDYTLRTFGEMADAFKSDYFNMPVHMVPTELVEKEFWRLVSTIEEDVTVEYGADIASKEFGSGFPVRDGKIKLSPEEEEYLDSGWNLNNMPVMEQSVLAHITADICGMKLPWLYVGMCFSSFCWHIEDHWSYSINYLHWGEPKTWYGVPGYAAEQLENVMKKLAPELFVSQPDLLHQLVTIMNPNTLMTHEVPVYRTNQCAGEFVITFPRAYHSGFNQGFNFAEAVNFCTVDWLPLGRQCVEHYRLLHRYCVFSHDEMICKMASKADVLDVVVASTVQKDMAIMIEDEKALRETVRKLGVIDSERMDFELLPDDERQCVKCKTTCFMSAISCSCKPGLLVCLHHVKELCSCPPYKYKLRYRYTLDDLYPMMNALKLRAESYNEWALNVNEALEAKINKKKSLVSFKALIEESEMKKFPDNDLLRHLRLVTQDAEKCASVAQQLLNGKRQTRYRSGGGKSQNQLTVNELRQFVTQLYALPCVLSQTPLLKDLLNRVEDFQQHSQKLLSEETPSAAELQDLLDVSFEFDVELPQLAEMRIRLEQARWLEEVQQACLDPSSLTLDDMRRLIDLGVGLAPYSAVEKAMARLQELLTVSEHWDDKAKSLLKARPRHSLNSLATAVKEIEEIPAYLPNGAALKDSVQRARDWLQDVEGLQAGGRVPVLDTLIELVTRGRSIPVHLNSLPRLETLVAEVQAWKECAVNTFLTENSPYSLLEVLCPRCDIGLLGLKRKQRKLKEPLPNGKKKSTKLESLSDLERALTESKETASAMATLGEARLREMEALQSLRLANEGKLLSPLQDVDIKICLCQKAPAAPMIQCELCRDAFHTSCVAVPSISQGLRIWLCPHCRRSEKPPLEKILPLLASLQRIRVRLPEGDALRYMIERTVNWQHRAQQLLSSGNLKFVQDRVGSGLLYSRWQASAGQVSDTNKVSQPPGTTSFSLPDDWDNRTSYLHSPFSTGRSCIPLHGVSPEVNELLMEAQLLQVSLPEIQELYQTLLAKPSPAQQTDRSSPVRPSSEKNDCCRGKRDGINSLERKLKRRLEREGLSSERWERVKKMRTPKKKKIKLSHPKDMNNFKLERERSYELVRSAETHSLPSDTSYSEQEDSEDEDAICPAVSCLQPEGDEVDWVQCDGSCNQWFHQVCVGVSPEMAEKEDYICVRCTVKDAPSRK
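KDM5BΔAP (200 nM final) in 50 mM HEPES pH 7.5, 0.01% Tween-20 was preincubated 10 min at RT with compound over a concentration range. Substrate mix (H3K4me3 12.5 µM, α-KG 25 µM, Fe²⁺, ascorbate, NAD⁺, FDH) was added, and NADH fluorescence change over 30 min gave dose-response curves.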
IP6K1 inh: Primary qHTS assay for small molecule inhibitors of Inositol hexaphosphate kinase 1 (IP6K1) | IP6K1 kinase, ADP-Glo luminescence, 2 h; hits give low values | activity change, % (series mostly up to about 58 µM) | 0.81% of 140,000 active; in the data active = activity change below about -25%; note: % is set by controls: 0 for no effect and ±100 for the full control effect
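ADP-Glo luminescence measures ADP made by human IP6K1 during a 2 h RT reaction with ATP/IP6 (mix at 1.3 mM/130 uM); top library doses 57.5 and 19.1 uM final.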
An asterisk follows results filed as active; i = inactive; ? = inconclusive; / = no result shown. Rows were chosen to be rich in hits. Some 2.7% of all compounds tested hit in one or more screens of this group.

SMILES	KDM5B inhibitor	IP6K1 inh
O=C(NCc1ccncc1)c1ccc(-c2ccc(N3CCCCC3)nc2)cc1	?	-11.0
Cn1ncc(N2CCC(CNC(=O)c3cccc4ccnn34)C2)cc1=O (stereo unspecified)	28.2µM*	-3.1
Cc1c(-c2ccccc2)[nH]c2c(CNC(=O)c3ccc(=O)n(C)n3)cc(Cl)cc12	i	0.0
COc1ccc2c(c1)CCCC2=O	/	6.5
COc1ccccc1C(=O)Nc1ccc(NC(=O)c2cccs2)cc1	i	-3.7
COC(=O)c1cc2c(C(F)(F)F)cc(-c3ccccc3)nc2s1	i	/
Cc1noc(-c2ccn3c(CNC(=O)c4ccccc4Cl)nnc3c2)n1	28.2µM*	-3.2
C[C@]1(O)CCN(Cc2ccc(-c3ccccc3C#N)o2)C[C@@H]1O	25.1µM*	13.1
Cc1ccc(N(CC(=O)NCCN2CCOCC2)S(=O)(=O)c2ccc(Cl)cc2)cc1C	i	/
Cc1ccc(-c2ccc3ncn(Cc4ccccn4)c(=O)c3n2)c(C)c1	31.6µM*	4.5
Cc1cnc(NC(=O)c2ccc3c(c2)OCCN(CCC(F)(F)F)C3)s1	i	-4.0
O=C(CSc1nc2ccccc2c(=O)n1CCCN1CCOCC1)c1ccc(F)c(F)c1	i	/
c1ccc(-c2noc(-c3cncnc3NCc3cccs3)n2)cc1	?	-12.2
Cn1ncc(CN2CCc3nc(-c4ccc(F)cc4F)[nH]c3C2)c1C1CC1	25.1µM*	1.8
COc1ccc(Cl)cc1NC(=O)CCC1CCCN(c2ccc(C(F)(F)F)cn2)C1 (stereo unspecified)	28.2µM*	8.3
CC(=O)N1CCC(N2CC[C@@H](CO)N(C)c3nc(C)ccc3C2)CC1	31.6µM*	-6.6
CCCN1CCN(C(=O)C2(c3ccc(NC(=O)C4CC4)cc3)CCCCC2)CC1	i	1.2
COc1ccc(CNC(=O)c2cc3n(n2)CC(c2ccc4c(c2)OCO4)OC3)cc1 (stereo unspecified)	?	-3.6
Cn1cccc1C1CCCN1Cc1nc(-c2ccc(Cl)cc2)no1 (stereo unspecified)	i	/
CN(C)c1ccc(C(=O)N2CCN(c3nnc4ccccn34)CC2)cc1	17.8µM*	-8.3
Cn1c(=O)c2c(ncn2CC(=O)NCCc2ccc(F)cc2)n(C)c1=O	i	/
Cc1nnc(NC(=O)NCC(C)(C)N2CCCC(C)C2)s1 (stereo unspecified)	i	/
CC(C)CNC(=O)c1cc(C2CC2)nc2onc(C3CCCNC3)c12 (stereo unspecified)	i	-4.5
O=C(NCCC1CCCCC1)C1CCCN(Cc2cccc(-c3ccsc3)c2)C1 (stereo unspecified)	/	1.7
COc1ccc(CN2CCNc3cc(Nc4ccccc4)ncc3C2)cc1	?	-22.4
SMILES	KDM5B inhibitor	IP6K1 inh
COc1ccc(CCNC(=O)c2nc3sccn3c2-c2ccc(C)cc2)cc1	/	6.7
O=C(Nc1cccnc1)[C@@H]1C[C@H](c2ccc(F)cc2)N(Cc2ccccc2Cl)C1	?	8.6
COc1cc(F)ccc1-c1nc(-c2c(C)noc2C)cc2c1cc(C)n2C	i	-4.9
Cn1nc(C2CCNC2)c2c(C(=O)NCc3ccc(F)cc3)cc(C3CC3)nc21 (stereo unspecified)	79.4µM*	-0.7
Cn1cnc2cc(-c3ccc(N4CCOCC4)cc3)cc(C(=O)NCc3cccnc3)c21	?	-0.6
COc1cccc(CNC(=O)c2cc(-c3ccc(F)cc3)nc3c2cnn3C)c1	/	11.5
Cc1nnc2ccc(SCC(=O)Nc3ccc(Cl)cc3)nn12	i	/
Fc1cccc(-c2nc(COc3ccccc3Br)co2)c1	i	/
CCSc1ncc(Cl)c(C(=O)Nc2ccc(S(=O)(=O)N3CCCCC3C)cc2)n1 (stereo unspecified)	i	/
S=C(NCc1ccccc1Cl)Nc1ccccc1	i	/
Cc1csc(NC(=O)c2cnc3c(c2)N(C(=O)Cc2ccc(C(C)C)cc2)CCC3)n1	31.6µM*	2.1
COc1ncccc1-c1cc(C(=O)NCCN2CCOCC2)c2c(c1)ncn2C	35.5µM*	10.2
COc1ccccc1-c1cc(C(=O)NC2CCCC2)c2cnn(C)c2n1	/	2.3
CN(C)C(=O)CCc1ccc(CC2CCN(C(=O)CCC3CCCC3)CC2)cc1	/	11.9
NNC(=S)Nc1cccc(Br)c1	i	/
CC(C)n1nc(OC(C)(C)C(=O)NC2CC2)c2cc(CN3CCOCC3)ccc21	31.6µM*	1.8
COCCN1Cc2ccc(NCc3ccccc3)nc2C(C)(C(=O)Nc2cccnc2)C1 (stereo unspecified)	31.6µM*	2.8
N#Cc1ccc2nc([C@H]3CCN(Cc4ccccc4)C3)[nH]c2c1	?	0.1
COCCNC(=O)c1nc(-c2cccnc2)c2ccccn12	i	18.5
O=c1[nH]c2ccccc2n1C1CCN(c2nccc(-c3cccnc3)n2)CC1	?	-3.2
CCCn1nc(C(=O)Nc2ccc(Br)cc2F)c2ccccc2c1=O	i	/
COCc1nncn1C1CCN(S(=O)(=O)c2cc(Cl)ccc2OC)CC1	i	2.5
O=C(CNC(=O)c1cccc(-c2ccc(C(F)(F)F)cc2)c1)NCCc1ccc(Cl)cc1	/	-6.6
COC(=O)[C@@H]1Cc2nc[nH]c2CN1C(=O)c1ccc(-c2ccccc2)cc1	i	12.0
CCOc1ccc(-c2cc3c(=O)n(CCNC(=O)Cc4cccs4)ccn3n2)cc1	31.6µM*	-8.7
SMILES	KDM5B inhibitor	IP6K1 inh
CCN(Cc1ccccc1)c1sc(S(C)(=O)=O)nc1S(=O)(=O)c1ccc(C)cc1	i	/
CCCn1cc2c3c(cccc31)CN(C(=O)Cc1ccc(OC)cc1)CC2	?	9.7
O=c1c2nc(-c3ccccc3F)ccc2ncn1Cc1ccccn1	?	-4.5
CC(=O)Nc1ncc([N+](=O)[O-])s1	/	8.8
COCCN1Cc2ccc(NCc3ccccc3)nc2C(C)(C(=O)NC2CCOCC2)C1 (stereo unspecified)	11.2µM*	10.0
O=C(Nc1cccc2ccccc12)N[C@H]1CO[C@H]2[C@@H]1OC[C@@H]2Nc1nccc(-c2cccs2)n1	?	-5.2
CCNC(=O)c1ccc2c(c1)C1(CCN(CC3CC3)C1)CN2Cc1ccccc1 (stereo unspecified)	35.5µM*	11.2
CN(C)c1ccc(CN2CCNc3cc(Nc4ccccc4)ncc3C2)cc1	39.8µM*	-6.0
c1ccc(Nc2cnc3ccc(N4CCOCC4)nn23)cc1	i	11.7
O=C(c1cc(C2CC2)nc2onc(C3CCNC3)c12)N1CCCCC1 (stereo unspecified)	?	-5.0
O=C(CCc1nc2ccc(Cl)cc2[nH]1)N1CCc2nc3cc(-c4ccccc4)[nH]n3c(=O)c2C1	22.4µM*	10.6
C[S+](=O)([O-])NCc1nnc2n1C(C(=O)NCc1ccccc1)CC2 (stereo unspecified)	/	11.4
